Test [1] in a line: qHTS of pediatric cancer cell lines to identify multiple opportunities for drug repurposing: Primary screen for SJ-GBM2 cells (AID 1347091). Further: potency means the concentration at half of the fitted maximal effect. Put shortly:
(§1)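 Viability measured as metabolically active cells via CellTiter-Glo luminescence following 48 hours of compound exposure, 11-point dilutions in confirmatory testing. 500-1,000 cells/well plated 5 hours before dosing; controls were DMSO and 2.3 µM bortezomib.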
In general terms: qHTS replaces the single test concentration by a dilution series.

Test [2] in a line: qHTS of pediatric cancer cell lines to identify multiple opportunities for drug repurposing: Primary screen for A673 cells (AID 1347092). Further: nearly all actives have a fitted effect of over 45% in size. Further: potency means the concentration at half of the fitted maximal effect. Put shortly: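 Titration-based qHTS on A673 cells: MIPE compounds spanned 11 points (0.78 nM to 46 µM final), NPC compounds 8 points (0.59 nM to 46 µM final). Viability after 48 h was measured by ATP luminescence.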
A short description of test [3]: qHTS of pediatric cancer cell lines to identify multiple opportunities for drug repurposing: Primary screen for SK-N-MC cells (AID 1347093). Further: potency means the concentration at half of the fitted maximal effect. Put shortly: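 Metabolically active cells were quantified by ATP-dependent luminescence (CellTiter-Glo, 15 min at room temperature) following 48 h treatment. Cells had been plated at 500-1,000 per well and settled for 5 h beforehand.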

A short description of test [4]: qHTS of pediatric cancer cell lines to identify multiple opportunities for drug repurposing: Primary screen for BT-37 cells (AID 1347094). Further: potency means the concentration at half of the fitted maximal effect. An outline of the steps:
(§2)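 Quantitative HTS format: each compound titrated (MIPE 11 points from 0.78 nM, NPC 8 points from 0.59 nM) onto cells plated 5 hours earlier. After 48 h at 37 degrees C, CellTiter-Glo luminescence was recorded.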

Test [5] is described as follows: qHTS of pediatric cancer cell lines to identify multiple opportunities for drug repurposing: Primary screen for NB-EBc1 cells (AID 1347095). Further: potency means the concentration at half of the fitted maximal effect. An outline of the steps:
as §2

Test [6] in a line: qHTS of pediatric cancer cell lines to identify multiple opportunities for drug repurposing: Primary screen for U-2 OS cells (AID 1347096). Further: nearly all actives have a fitted effect of over 50% in size. Further: potency means the concentration at half of the fitted maximal effect. Put shortly: (§3)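 Viability after 48 h compound treatment at 37C, 500-1,000 cells/well, read as ATP luminescence with CellTiter-Glo. Primary screens used 11-point (MIPE, 0.78 nM-46 µM) or 8-point (NPC, 0.59 nM-46 µM) final concentrations; follow-up screens used 11-point dilutions.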

Test [7] can be described thus: qHTS of pediatric cancer cell lines to identify multiple opportunities for drug repurposing: Primary screen for Saos-2 cells (AID 1347097). Further: nearly all actives have a fitted effect of over 40% in size. Further: potency means the concentration at half of the fitted maximal effect. Put shortly: as §2
The nature of test [8]: qHTS of pediatric cancer cell lines to identify multiple opportunities for drug repurposing: Primary screen for SK-N-SH cells (AID 1347098). Further: nearly all actives have a fitted effect of over 65% in size. Further: potency means the concentration at half of the fitted maximal effect. An outline of the steps:
(§4)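 Cells (500-1,000/well) rested 5 h, then received compounds for 48 h; metabolically active cells were measured by CellTiter-Glo luminescence. Final concentrations spanned up to 46 µM (MIPE, 11-point) or 0.59 nM-46 µM (NPC, 8-point) in primary screens, 11-point in follow-ups.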

The nature of test [9]: qHTS of pediatric cancer cell lines to identify multiple opportunities for drug repurposing: Primary screen for NB1643 cells (AID 1347099). Further: nearly all actives have a fitted effect of over 50% in size. Further: potency means the concentration at half of the fitted maximal effect. An outline of the steps:
as §2

Test [10] is described as follows: qHTS of pediatric cancer cell lines to identify multiple opportunities for drug repurposing: Primary screen for LAN-5 cells (AID 1347100). Further: potency means the concentration at half of the fitted maximal effect. Put shortly:
as §3

Test [11] in a line: qHTS of pediatric cancer cell lines to identify multiple opportunities for drug repurposing: Primary screen for Rh18 cells (AID 1347102). Further: nearly all actives have a fitted effect of over 65% in size. Further: potency means the concentration at half of the fitted maximal effect. Put shortly:
as §3

A short description of test [12]: qHTS of pediatric cancer cell lines to identify multiple opportunities for drug repurposing: Primary screen for OHS-50 cells (AID 1347103). Further: nearly all actives have a fitted effect of over 40% in size. Further: potency means the concentration at half of the fitted maximal effect. Put shortly:
as §4

Test [13] is described as follows: qHTS of pediatric cancer cell lines to identify multiple opportunities for drug repurposing: Primary screen for RD cells (AID 1347104). Further: nearly all actives have a fitted effect of over 55% in size. Further: potency means the concentration at half of the fitted maximal effect. Put shortly: as §2
The nature of test [14]: qHTS of pediatric cancer cell lines to identify multiple opportunities for drug repurposing: Primary screen for MG 63 (6-TG R) cells (AID 1347105). Further: nearly all actives have a fitted effect of over 50% in size. Further: potency means the concentration at half of the fitted maximal effect. Put shortly:
as §2

A short description of test [15]: qHTS of pediatric cancer cell lines to identify multiple opportunities for drug repurposing: Primary screen for control Hh wild type fibroblast cells (AID 1347106).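 Further: series mostly up to about 46 µM; a drop in luminescence marks cytotoxicity and a rise apparent proliferation; nearly all actives have a fitted effect of over 55% in size.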 Put shortly: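 Cells (500-1,000/well) in growth media were settled 5 h at 37 degrees C, then given compounds for 48 h. Viability was read as CellTiter-Glo luminescence. Primary runs used MIPE at 11 points (0.78 nM-46 µM) and NPC at 8 points (0.59 nM-46 µM); follow-ups used 11 points.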

The nature of test [16]: qHTS of pediatric cancer cell lines to identify multiple opportunities for drug repurposing: Primary screen for Rh30 cells (AID 1347107). Further: nearly all actives have a fitted effect of over 75% in size. Further: potency means the concentration at half of the fitted maximal effect. An outline of the steps: as §3
Test [17] in a line: qHTS of pediatric cancer cell lines to identify multiple opportunities for drug repurposing: Primary screen for Rh41 cells (AID 1347108). Further: nearly all actives have a fitted effect of over 70% in size. Further: potency means the concentration at half of the fitted maximal effect. Put shortly: as §2
The nature of test [18]: qHTS of pediatric cancer cell lines to identify multiple opportunities for drug repurposing: Primary screen for BT-12 cells (AID 1347101). Further: nearly all actives have a fitted effect of over 25% in size. Further: potency means the concentration at half of the fitted maximal effect. Put shortly:
as §4

The nature of test [19]: qHTS of pediatric cancer cell lines to identify multiple opportunities for drug repurposing: Primary screen for DAOY cells (AID 1347090). Further: series mostly up to about 46 µM; nearly all actives have a fitted effect of over 55% in size. An outline of the steps:
as §1

Test [20] in a line: qHTS of pediatric cancer cell lines to identify multiple opportunities for drug repurposing: Confirmatory screen for NB1643 cells (AID 1347109). Further: nearly all actives have a fitted effect of over 45% in size. Further: potency means the concentration at half of the fitted maximal effect. An outline of the steps: as §3

Records with an inconclusive call do not appear. Active and inactive are the calls of the source. The call rests on the fitted dose curve; in most records, active means well fitted curve in the direction sought with a large enough effect; inconclusive means small, poorly fitted or top-dose-only effect, or another doubt; inactive means no such curve, though single readings can be large; an effect the other way counts as inactive or inconclusive.

Turning to `CC(C)Oc1cc(Nc2nc(N[C@@H](C)c3ccc(F)cn3)ncc2Cl)[nH]n1`, the Potency in [1] was 16.6 µM (active); in [2], 9.35 µM (active); in test [3], 4.69 µM (active); in test [4], 27.3 µM (active); in test [5], 3.32 µM (active); in [6], 23.5 µM (active). The Potency is 5.26 µM (active) in test [7]; 13.6 µM (active) in [8]; 1.48 µM (active) in [9]; 2.35 µM (active) in [10]; 5.26 µM (active) in test [11]; 21.7 µM (active) in test [12]. Moreover, the Potency in test [13] is 13.2 µM (active); in [14] it was 5.9 µM (active); in test [16], 8.33 µM (active); in [17], 5.26 µM (active). Moreover, the Potency result in test [15] was “inactive”.
In the case of `O=C(Nc1ncc(SCCN2CCCC2)s1)[C@]1(c2ccc(S(=O)(=O)C3CC3)cc2)C[C@@H]1C1CCCCC1`, the Potency in test [1] is 23.5 µM (active); in test [2], 18.7 µM (active); in [3] it was 20.9 µM (active); in test [4] it was 30.6 µM (active); in test [5] it was 26.4 µM (active); in test [6], 23.5 µM (active). The Potency in [7] is 33.2 µM (active); in test [10], 23.5 µM (active); in [18] it was 27.3 µM (active); in test [12], 24.3 µM (active); in test [13], 14.8 µM (active); in test [14], 29.6 µM (active). Besides, the Potency in test [16] is 20.9 µM (active). Moreover, in [15], the Potency result is “inactive”.
Turning to `C[C@]12C=CC(=O)C=C1CC[C@@H]1[C@@H]2[C@@H](O)C[C@@]2(C)[C@@H]1CC[C@]2(O)C(=O)CO`, the Potency result in [19], in test [6], in test [7], in test [9], in test [11] and in test [12] was “inactive” each time. In addition, the Potency result in test [13], in test [14], in test [15] and in [16] was “inactive” in each case. Also, the Potency in [3] is 29.6 µM (active); in test [5], 14.8 µM (active); in [10] it was 23.5 µM (active).
Turning to `CCN(CC)CCCCNc1nc2cc(Cl)c(Cl)cc2nc1-c1ccc(-c2cccs2)s1`, the Potency in test [1] was 10.5 µM (active); in test [2], 11.8 µM (active); in [3], 13.2 µM (active); in test [4], 27.3 µM (active); in [5], 20.9 µM (active); in [7], 18.7 µM (active). The Potency in test [10] was 26.4 µM (active); in test [18] it was 34.3 µM (active); in [11], 18.7 µM (active); in test [12] it was 19.3 µM (active); in [13], 18.7 µM (active); in test [14], 18.7 µM (active). Also, the Potency entry in [15] was “inactive”.
On to `CCCCCCCCCCCCCC(=O)N[C@H](CO)[C@H](O)c1ccc([N+](=O)[O-])cc1`, for which the Potency entry in [19], in [6], in test [11], in test [12], in test [16] and in test [17] was “inactive” each time. The Potency is 13.7 µM (active) in [4], 18.7 µM (active) in test [7] and 24.3 µM (active) in test [18].
On to `CCC(=O)N1CCN(c2ccc(-n3c(=O)ccc4cnc5ccc(-c6cnc7ccccc7c6)cc5c43)cc2C(F)(F)F)CC1`, for which the Potency is 0.0187 µM (active) in test [1]; 0.0118 µM (active) in test [2]; 0.0053 µM (active) in test [3]; 0.0217 µM (active) in test [4]; 0.0662 µM (active) in test [5]; 0.0432 µM (active) in [12]. Further, the Potency result in test [10], in test [16] and in [20] was “inactive” throughout.
With `Cn1c(=O)c(Oc2ccc(F)cc2F)cc2cnc(NC3CCOCC3)nc21`, the Potency result in test [1], in [2], in test [3], in [4], in test [5] and in test [6] was “inactive” in each case. Further, the Potency result in test [8], in test [9], in test [10], in [18], in test [11] and in [13] was “inactive” throughout. The Potency entry in test [15] and in [17] was “inactive” each time.
Take `CN1C(=O)C[C@H](C(=O)N[C@@H](Cc2cnc[nH]2)C(=O)N2CCC[C@@H]2C(N)=O)NC1=O`: the Potency entry in test [19], in test [6], in test [7], in test [8], in test [11] and in test [12] was “inactive” in each case. Further, the Potency entry in [14], in [15] and in [16] was “inactive” in each case. Besides, the Potency in test [4] is 24.3 µM (active); in test [10], 20.9 µM (active).
As for `CCc1cc(-c2n[nH]c(C)c2-c2ccc3c(c2)OCCO3)c(O)cc1O`, the Potency in [1] is 6.62 µM (active); in [2] it was 7.43 µM (active); in [3] it was 10.5 µM (active); in [5], 4.69 µM (active); in test [6], 11.8 µM (active); in [7], 14.8 µM (active). For the same compound, the Potency in test [8] is 9.61 µM (active); in test [9], 10.5 µM (active); in test [10], 5.9 µM (active); in test [11] it was 6.62 µM (active); in [12] it was 9.68 µM (active). The Potency entry in test [15] and in [16] was “inactive” throughout.
Turning to `CCOC(=O)[C@@H](N)CCC(=O)N[C@@H](CSCc1ccccc1)C(=O)N[C@@H](C(=O)OCC)c1ccccc1`, the Potency result in test [19], in test [4], in test [5], in [6], in test [8] and in [10] was “inactive” each time. For the same compound, the Potency result in test [18], in test [11], in [12], in test [13], in test [14] and in test [15] was “inactive” throughout. Besides, the Potency result in test [16] and in test [17] was “inactive” in each case.
With `Clc1ccc(COC(Cn2ccnc2)c2ccc(Cl)cc2Cl)c(Cl)c1` (stereo not given), the Potency is 18.7 µM (active) in [1], 23.5 µM (active) in test [2], 23.5 µM (active) in [10] and 19.3 µM (active) in [12]. Also, the Potency result in test [8] and in test [15] was “inactive” in each case.
With `C[C@@]1(c2cc(-c3cncnc3)c(F)cc2F)CCSC(N)=N1`, the Potency in test [1] is 4.69 µM (active); in test [2] it was 0.0469 µM (active); in test [4] it was 3.06 µM (active); in test [5], 8.33 µM (active); in test [7] it was 2.96 µM (active); in test [8], 12.1 µM (active). In addition, the Potency in [10] is 3.72 µM (active); in [18] it was 3.85 µM (active); in [12] it was 2.73 µM (active); in test [13] it was 2.09 µM (active); in [20], 20.8 µM (active). Besides, the Potency result in [6], in test [11], in [14], in test [15], in test [16] and in [17] was “inactive” throughout.

(Values after PubChem BioAssay (NCATS).)
